# JMJD2A Tudor inh – inhibitors of human JMJD2A Tudor domain; Potency, µM (series often up to 114 µM), without a hit: at the highest dose activity change, negative = inhibition, hits mostly inhibitors; AID 504339; 390,000 tested, 4.4% active; AlphaScreen JMJD2A-Tudor / H3K4me3 peptide binding; note: % is set by controls: 0 for no effect and ±100 for the full control effect; nearly all actives have a fitted effect of over 50% in size
# G9a block – G9a (human) methyltransferase inhibition; G9a H3K9 monomethylation, AlphaScreen, 2 h; 350,000 tested, 8.8% active; Potency, µM (titrated, usually from 102 µM), for the others: at the top dose activity, negative = inhibition, usual class: inhibitors; note: % is set by controls: 0 for no effect and ±100 for the full control effect; nearly all actives have a fitted effect of over 75% in size
#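 Enzyme 20 nM + cpd, 15 min RT; add b-H3K9 pep 500 nM / SAM 20 uM; 2 h RT; anti-H3K9me1 Ab 0.5 ug/mL + SA donor / anti-rabbit acceptor beads 20 ug/mL each, 10 min; AlphaScreen read.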
# BAZ2B block – inhibitors of human BAZ2B bromodomain. AID 504333. AlphaScreen BAZ2B-H3K14Ac peptide displacement. Q9UIF8. 360,000 tested, 4.4% active. Potency, µM (top dose mostly 114 µM), for inactives: top-dose activity change, negative = inhibition, most hits filed as inhibitors; note: % is set by controls: 0 for no effect and ±100 for the full control effect; nearly all actives have a fitted effect of over 60% in size
#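 Protein-peptide AlphaScreen: BAZ2B 50 nM, b-H3K14Ac 50 nM, 1x PBS pH 7.4 + 0.01% Tween-20. Preincubation 30 min RT; cpd 30 min RT (top 110 uM); beads 20 min RT, light-protected.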
# HP1b chromo inh – blocks HP1-beta chromodomain binding to methylated histone tails | P83916 | AlphaScreen HP1-beta / biotin-H3K9me3 peptide binding | Potency, µM (top dose mostly 114 µM), inactives show at the highest dose activity change, negative = inhibition, actives largely listed as inhibitors | 390,000 tested, 0.56% active | AID 540317; note: nearly all actives have a fitted effect of over 70% in size
#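 HP1-beta protein (50 nM final) preincubated 30 min at room temperature with biotinylated H3(1-18)K9me3 peptide (50 nM) in PBS pH 7.4, 0.01% Tween-20, then compound added for 30 min. AlphaScreen streptavidin donor/nickel chelate acceptor beads (10 ug/mL final), 30 min dark, luminescence read.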
# L3MBTL1 block – L3MBTL1 (human) inhibition. Q9Y468. AlphaScreen L3MBTL1–H3K9me1 peptide binding. Potency, µM (top dose mostly 57.1 µM), without a hit: at the highest dose activity, negative = inhibition, actives largely listed as inhibitors. 230,000 tested, 0.66% active; note: % is set by controls: 0 for no effect and ±100 for the full control effect; nearly all actives have a fitted effect of over 60% in size
# Target sequence (Q9Y468 whole entry, looked up): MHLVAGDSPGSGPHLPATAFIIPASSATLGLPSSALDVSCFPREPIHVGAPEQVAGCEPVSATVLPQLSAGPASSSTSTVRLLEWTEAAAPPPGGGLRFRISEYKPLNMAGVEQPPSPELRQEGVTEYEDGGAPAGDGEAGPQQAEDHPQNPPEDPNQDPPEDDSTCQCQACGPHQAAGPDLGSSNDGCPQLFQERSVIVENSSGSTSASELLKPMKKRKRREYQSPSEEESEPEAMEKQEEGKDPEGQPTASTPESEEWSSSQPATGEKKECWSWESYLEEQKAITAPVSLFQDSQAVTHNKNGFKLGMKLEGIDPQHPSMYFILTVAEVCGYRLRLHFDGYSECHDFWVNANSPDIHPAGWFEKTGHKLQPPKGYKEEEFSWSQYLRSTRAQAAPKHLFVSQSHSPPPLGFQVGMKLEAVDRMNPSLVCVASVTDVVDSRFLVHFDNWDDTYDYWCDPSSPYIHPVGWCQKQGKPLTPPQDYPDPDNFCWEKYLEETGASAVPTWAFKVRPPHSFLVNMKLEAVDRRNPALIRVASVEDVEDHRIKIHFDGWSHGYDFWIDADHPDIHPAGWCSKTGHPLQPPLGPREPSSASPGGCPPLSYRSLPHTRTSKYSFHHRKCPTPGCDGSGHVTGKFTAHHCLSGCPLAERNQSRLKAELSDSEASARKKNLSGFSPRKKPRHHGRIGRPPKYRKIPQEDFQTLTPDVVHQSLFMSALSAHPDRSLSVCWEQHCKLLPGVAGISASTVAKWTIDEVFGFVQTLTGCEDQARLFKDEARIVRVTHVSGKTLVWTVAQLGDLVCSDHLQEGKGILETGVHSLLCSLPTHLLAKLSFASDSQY
#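 AlphaScreen assay: L3MBTL1 (50 nM final) was preincubated 30 min at room temperature with biotinylated H3(1-15)K9me1 peptide (75 nM final), then 30 min with library compounds; streptavidin donor and nickel chelate acceptor beads (10 ug/mL final) added, 30 min dark.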
# Numbers without * were called inactive; ? = inconclusive; . = no result given; ! = not active in a repeat; [ ] = another dose, or the depositor's remark. Shown are actives, neighbours in structure and some others; about 11% of the full set was active somewhere. Calls come from the whole dose curve; as a rule, active = well fitted inhibition curve with a large enough effect; inconclusive = small, poorly fitted or top-dose-only effect; inactive = no such curve, though single readings can be large or run the other way. Potency is the fitted concentration of half-maximal effect.
SMILES,JMJD2A Tudor inh,G9a block,BAZ2B block,HP1b chromo inh,L3MBTL1 block
O=C(O)c1ncc(-c2ccccc2)cn1,10µM*,8.9µM*,.,?,-13%
O=C(O)c1cc(-c2ccccc2)n(-c2ccccc2C(=O)O)n1,28µM*,?,12%,-4%,22%
C=CCc1cccc(Cl)c1OCCCNC1CCCC1,50µM*,.,?,8%,-6%
CN1CCC(OC(=O)c2cc3cc(Cl)cc(Cl)c3oc2=O)CC1,-21%,?,-22%,12%,-1%
CC1=C(C(=O)O)N2C(=O)C(NC(=O)c3nn(C)cc3Cl)C2SC1 (stereo not drawn),-16%[11.4 µM],?,-11%,2%,4%
Cc1ccc2nc3sc(C(=O)Nc4c(C)[nH]c(=O)[nH]c4=O)c(N)c3cc2c1,-19%,10µM*,-30%,22%,4%
CN1CCN(C(=O)/C(=C/c2ccccc2)c2ccccc2)CC1,-9%,-7%,11%,6%,.
Cn1cc(CCNC(=O)CC2C(=O)NCCN2CC(c2ccccc2)c2ccccc2)cn1 (stereo not drawn),-35%,13µM*,-7%,57%,-2%
O=C(/C=C/c1ccc2ccccc2n1)c1cc(Cl)ccc1O,?,13%[0.501 µM],71µM*,-7%,.
CCNc1nc(C#N)nc(NCC)n1,-22%[57.1 µM],.,.,21%[57 µM],.
Cc1nc2ccc(NC(=O)c3cccc(C(F)(F)F)c3)cc2o1,-9%,-28%[59 µM],2%,21%,5%
O=C(NCc1ccccc1F)Nc1ccc([N+](=O)[O-])cc1,-14%,-44%,-10%,10%,.
O=C1CN(S(=O)(=O)c2c(F)cccc2F)CCN1S(=O)(=O)c1ccc2c(c1)OCCO2,-5%,.,.,.,.
COc1ccc(-c2nc3ccccc3[nH]2)cc1,-4%,9%,9%,29%,.
CCOC(=O)C1(Cc2ccccc2C(F)(F)F)CCN(C(C)CCn2cccn2)CC1 (stereo not drawn),-17%,.,45µM*,28%,?
Cc1ccc(-n2c3c(c(=O)[nH]c2=O)C(NS(=O)(=O)c2ccc(Cl)cc2)(C(F)(F)F)C(=O)N3)cc1 (stereo not drawn),-11%,50µM*!,-4%,25%,4%
CCOC(=O)CC(=O)CSc1nc(-c2ccccc2)cc(-c2ccccc2)c1C#N,16%,31%,11%,44%,17%
Cc1ccc2c(nc3s/c(=C/c4cccs4)c(=O)n32)c1C,?,7.9µM*,.,-13%,-4%
CCN(CC)c1ccc(NC(=O)C2CCN(c3nnc(-n4cccc4)s3)CC2)c(C)c1,-19%,4µM*,2%[57.1 µM],16%,.
O=C(CNC(=O)c1ccc2n[nH]nc2c1)OC(C(=O)Nc1cc(C(F)(F)F)ccc1Cl)c1ccccc1 (stereo not drawn),-26%,.,.,.,.
Cc1ccc(N2CC(O)Cn3c2nc2c3c(=O)n(C)c(=O)n2C)cc1 (stereo not drawn),-17%,0%,0%,31%,.
Cc1ccc(S(=O)(=O)c2c(C)nn(-c3ccccc3)c2OC(=O)c2ccc(Br)o2)cc1,?,?,-33%,8%,2%
CN(C(=O)c1cccc(Br)c1)C1CCS(=O)(=O)C1 (stereo not drawn),0%,4%,11%,23%,-2%
CCOc1ccc(NC(=O)C(CC)n2c(=O)c(-c3ccccc3NC(C)=O)nc3ccccc32)cc1 (stereo not drawn),-19%,-30%[59 µM],-27%,-15%,.
Cc1ccc(C)c(Cn2c(=O)n(CCc3ccccc3)c(=O)c3c(C)c(C)sc32)c1,-6%,-20%[59 µM],1%,12%,.
SMILES,JMJD2A Tudor inh,G9a block,BAZ2B block,HP1b chromo inh,L3MBTL1 block
COc1ccc(CCNC(=S)Nc2cccc3ccccc23)cc1,-18%,-14%[59 µM],?,17%,-6%
CCN(c1ccccc1)S(=O)(=O)c1c(C)nc2scc(C)n2c1=O,-7%,-2%[59 µM],6%,18%,.
O=CN/N=C/c1c(O)ccc2ccccc12,-6%,19%[59 µM],-1%,54%,-13%
Cc1ccc2c(=O)cc(C(=O)Nc3sc4c(c3C(=O)NCC3CCCO3)CCCC4)oc2c1C (stereo not drawn),-23%,-5%[59 µM],1%,18%,.
COc1ccc(NC(=O)c2ccc(NC(=O)CSc3nccc(=O)[nH]3)cc2)cc1,?,?,56µM*,-14%,.
O=C(O)c1ccc(-c2ccc(-c3ccccc3)cc2)o1,.,35µM*,.,.,.
O=C(CSc1nnc(CNC(=O)c2ccccc2)n1-c1cccc(Cl)c1)Nc1ccccc1F,-25%,19%[59 µM],23%,70%,.
COc1ccc(N2CCN(C(=O)CCNS(=O)(=O)c3cccs3)CC2)cc1,-11%,25µM*,-33%,16%,.
Clc1ccc2c(NNc3ccccc3Cl)ccnc2c1,?,3.2µM*,2µM*,-18%,?
Cc1cc2c(ncn2Cc2ccccc2)c(N)c1C,?,?,71µM*,-26%,-13%
CC(C)NC(=O)c1ccc(Cn2c(SCC(N)=O)nc3ccccc3c2=O)cc1,-2%,5%[59 µM],-1%,21%[57 µM],.
Clc1ccc(CSc2ccc(-c3ccco3)nn2)cc1,4%,-46%,5%,23%,.
CCc1cc(-c2n[nH]c(=S)n2-c2cccc(C)c2)cs1,32µM*,?,-37%,-1%,.
CCOc1ccc(S(=O)(=O)N2Cc3ccccc3CC2C(=O)Nc2ccc(NC(C)=O)cc2)cc1 (stereo not drawn),-35%,-40%[59 µM],-34%,2%,.
O=C(Oc1cccc(C(=S)N2CCOCC2)c1)c1ccccc1,-30%,7.1µM*,-9%,?,.
S=c1[nH]nc(-c2ccc3ccccc3n2)n1Cc1ccccc1,-17%,?,5%,29%,2%
Clc1nssc1=Nc1ccccc1,79µM*,2µM*,28µM*,35µM*,.
CC(=O)N1CCC(N(Cc2ccc(C)o2)C(=O)Nc2cccc(C(F)(F)F)c2)CC1,-8%,?,-19%,26%,.
CCOc1cc(/C=C2/C(=O)NN(c3cccc(Cl)c3)C2=O)ccc1O,?,32µM*,35µM*,-18%,-8%
COc1ccc(-c2ccc(CO)o2)cc1N,-19%[57.1 µM],?,-38%,16%,-25%
CC1CCc2c(sc3ncnc(SCC(=O)c4ccccc4)c23)C1 (stereo not drawn),0%[11.4 µM],18%[59 µM],4%,8%,-11%
O=C(O)c1c[nH]c2c([N+](=O)[O-])cccc2c1=O,20µM*,.,.,79µM*,.
COC(=O)/C(C#N)=C/c1c(N2CCN(c3ccccc3)CC2)nc2ccccn2c1=O,?,79µM*,?,-20%,.

# Screening results: PubChem, National Center for Advancing Translational Sciences (NCATS)
